The text below walks through data of PubChem BioAssay (NCI).

Experiment in all cases: NCI-60 one-dose screen, 48 h (100 = growth as untreated, 0 = no growth, -100 = all killed)
Settings in all cases: 10 µM

Assay [1] concerns K-562 leukemia.
In assay [2] the test system is MDA-MB-231 breast.
Assay [3] deals with RXF 393 renal.
In assay [4] the test system is SF-268 CNS.
Assay [5] relates to SF-295 CNS.
For assay [6], the system named is SF-539 CNS.
The subject of assay [7] is UACC-257 melanoma.
Assay [8] concerns M14 melanoma.
The subject of assay [9] is HCT-15 colon.
In assay [10] the test system is MALME-3M melanoma.

Structures are written as SMILES. About 83,000 compounds went through this panel and 20% of them were active in at least one assay; those are over-represented in the sample as a whole.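 Values shown are percent growth following 48 h exposure of cells in 96-well plates to a single concentration of compound; below 10 was considered active.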 Values without a mark were called inactive. Active and inactive are the calls of the source.

Regarding `COc1ccc(-c2nc3sc(-c4ccccc4)c(-c4ccccc4)n3c2/C=C/C(=O)c2ccccn2)cc1`, the growth in [1] is 66%; in assay [2], 75.9%; in assay [3], 84%; in [4], 88%; in assay [5], 99.5%; in assay [6] it was 83.7%. Besides, the growth in assay [7] was 87.2%; in assay [8], 89%; in assay [9] it was 60.6%.

Turning to `COc1ccc2c(c1)N(CCO)C1=C(C(=O)OC1)C2c1cc(OC)c(OC)c(OC)c1` (stereo not drawn), the growth was 15% in assay [1]; -24.4% (active) in [2]; 55.5% in assay [3]; 23.9% in assay [4]; -20.6% (active) in [5]; -6.38% (active) in [6]. In addition, the growth in assay [7] was 47.4%; in assay [8] it was 11.2%; in assay [9], 5.29% (active).

Take `O=C(O)c1ccc(Cl)cc1Nc1ccc(F)cc1`: the growth was 75.4% in [1]; 70.4% in assay [2]; 92.7% in [3]; 62.4% in assay [4]; 73% in [5]; 93.8% in assay [6]. The growth in assay [7] was 97.6%; in [8], 77.6%; in [9], 53.7%.

Turning to `N=C1c2nc3n(c2C(=O)c2nc4n(c21)CCCC4)CCCC3`, the growth in assay [1] was 81.4%; in [2], 82.6%; in assay [3], 94.8%; in assay [4], 71.3%; in assay [5] it was -85.7% (active); in [6], -21.7% (active). Further, the growth in [7] was -6.6% (active); in [8], -95.6% (active); in [9], 6.18% (active).

Take `COc1ccc2c(c1)N(CCO)C1=C(C(=O)OC1)C2c1ccc(OC)c(OC)c1` (stereo not drawn): the growth in assay [1] is 19.8%; in assay [2] it was 68%; in assay [3], 28.2%; in assay [4], 54.3%; in assay [5], 7.46% (active); in [6], 13%. Besides, the growth in assay [7] is 53.7%; in assay [8], 36.1%; in [9], 39.6%.

As for `Cc1cs/c(=N\NC(=O)c2cc(-c3cc4ccccc4o3)nn2-c2ccccc2)n1-c1ccccc1`, the growth in [1] was 94.2%; in assay [10] it was 99.5%; in [2], 84%; in assay [4], 92.5%; in [5], 85%; in assay [6], 106%. The growth in assay [8] is 95.8%; in assay [9] it was 96.6%.

In the case of `c1ccc(C(NC2CC3CCC2C3)c2ccccc2)cc1` (stereo not drawn), the growth in assay [1] is 92.8%; in assay [2], 96.1%; in assay [3] it was 102%; in assay [4], 105%; in assay [5], 94.7%; in [6] it was 111%. Moreover, the growth in assay [7] is 102%; in assay [8] it was 93.1%; in assay [9] it was 97.6%.

As for `N#Cc1cc(-c2cc3ccccc3o2)oc1N`, the growth in assay [1] is 2.52% (active); in assay [10], -5.2% (active); in assay [2], -27.1% (active); in [4] it was 29%; in [5], -28.1% (active); in assay [6] it was -45% (active). Besides, the growth in assay [8] is 26.4%; in [9], 9.98% (active).

Consider `CSc1cc(SC)ncn1`, for which the growth in [1] is 96.6%; in assay [2] it was 95.7%; in assay [3], 124%; in assay [4], 112%; in assay [5] it was 102%; in assay [6] it was 98.1%. Besides, the growth was 104% in assay [7], 112% in assay [8] and 98.2% in [9].

Consider `NC1(C(=O)O)CSSC1`, for which the growth in assay [1] is 43.3%; in assay [2], 124%; in assay [3], 74%; in assay [4], 101%; in assay [5], 33.6%; in [6] it was 97%. Further, the values for the growth in assay [7], in assay [8] and in assay [9] were 48.5%, 9.39% (active) and 66.3%, respectively.

For the compound `O=C(Nc1ccncc1)C(=O)c1cn(S(=O)(=O)c2cccc(Cl)c2)c2ccccc12`, the growth in assay [1] was 19.8%; in assay [2], 87.4%; in [3] it was 89.2%; in [4], 80.9%; in assay [5], 55.8%; in assay [6], 67.3%. Moreover, the growth in assay [7] is 78.1%; in assay [8], 47%; in assay [9], 49.2%.

With `Cc1cc2ccccc2nc1-c1ccccc1F`, the growth in [1] is 110%; in [2], 112%; in assay [3], 99%; in [4] it was 101%; in assay [5] it was 107%; in assay [6], 107%. Moreover, the growth in assay [7] is 89.6%; in assay [8] it was 108%; in assay [9], 101%.

As to `Cn1c(C(N)=O)cc2c1-c1nc(Nc3ccccc3)ncc1CCC2`, the growth was 49.8% in assay [1]; 38.1% in [2]; 3.67% (active) in assay [3]; 47.8% in assay [4]; 60.6% in [5]; 35.5% in assay [6]. The growth is 74.3% in assay [7], 45.5% in assay [8] and 34.6% in [9].

Consider `COc1cc(-c2cc(C(=O)N3CCN(C(=O)c4ccccc4NCc4cccs4)CC3)nc3cc(-c4ccccc4)nn23)cc(OC)c1OC`, for which the growth in assay [1] was 31.4%; in assay [2], 90.1%; in assay [3], 62.3%; in assay [4] it was 90.8%; in assay [5], 105%; in [6], 98.5%. Moreover, the growth in assay [7] is 76.4%; in [8], 70.9%; in assay [9] it was 55.4%.

Turning to `CCCCCCCCCCCC[n+]1ccc(C(N)=O)cc1`, the growth in assay [1] is 7.8% (active); in assay [2] it was 28.4%; in [3], -23.4% (active); in assay [4], 22.1%; in assay [5], 33.6%; in assay [6] it was 8.16% (active). The growth is 29.6% in assay [7], 10.8% in [8] and 87.3% in [9].
